In PubChem BioAssay (NCATS):
Inconclusive results are not listed. Active and inactive are the calls of the source. Unless noted, calls follow the shape of the dose curve; as a rule, active = well fitted curve in the direction sought with a large enough effect; inconclusive = small, poorly fitted or top-dose-only effect, or another doubt; inactive = no such curve, though single readings can be large; an effect the other way counts as inactive or inconclusive.

Experiments:
[1] = target: Mitogen-activated protein kinase 10 (Mus musculus) (UniProt Q61831); assay: JNK3 AlphaScreen Assay (AID 530; active = well fitted curve in either direction with a large enough effect, not every such curve was filed as active;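 also: kinase came from lysate of stimulated human HepG2 cells; signal reports phosphorylation of biotinylated GST-cJun 1-79 at Ser73 with 10 µM ATP; % is scaled to controls: 0 for no effect and ±100 for the full control effect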)
Method in brief: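 qHTS titrations with 15 min compound pre-incubation before adding ATP (10 uM final). Read-out: AlphaScreen of Ser73-phosphorylated biotin-GST-cJun using HepG2 lysate JNK3 activated by IL-1β and TNFα.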

[2] = Cell Viability - Mesenchymal (AID 546);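 also: cells exposed to compound for 40 hours before reading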
Method in brief: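 CellTiter-Glo luminescence (intracellular ATP, 20 min room temperature) after 40 hr compound exposure at 37 °C of 1000 glomerulus-derived human kidney mesenchymal cells/well; AC50 values obtained by fitting qHTS concentration-response data to the Hill equation.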

[3] = Cellular Toxicity (caspase-3) BJ (AID 658);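 also: cells exposed to compound for 16 hours; 0% = DMSO basal and 100% = 10 µM staurosporine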
Method in brief: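 Caspase-Glo 3/7 luminescence, read 1 hr after reagent at room temperature, in normal BJ fibroblasts exposed 16 hours at 37 °C. AC50 values from Hill-equation concentration-response, scaled between DMSO basal and 10 uM staurosporine as 100%.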

[4] = Cellular Toxicity (caspase-3) MRC-5 (AID 659);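 also: 0% = DMSO basal and 100% = 10 µM staurosporine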
Method in brief: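 Luminescent Caspase-Glo 3/7 read-out (1 h, room temperature) after a 16 h, 37 °C compound exposure of MRC-5 lung fibroblasts at 1500 cells/well. Concentration-response AC50 from Hill equation; 0% DMSO, 100% 10 uM staurosporine.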

[5] = target: Cytochrome P450 3A4 (Homo sapiens) (UniProt P08684); assay: qHTS Assay for Inhibitors and Substrates of Cytochrome P450 3A4 (AID 884); also: nearly all actives have a fitted effect of over 50% in size; also: potency is read from the fitted curve at half-maximal effect
Method in brief: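 Luminescent readout of luciferin produced by CYP3A4 (20 nM) dealkylation of Luciferin-PPXE, 25 uM (its KM). NADPH-driven reaction ran 60 min at RT after 10 min compound preincubation; data scaled to 57 uM ketoconazole as 100% inhibition.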

[6] = Cell Viability - LYMP2-001 (AID 921);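 also: 0% = DMSO only and full inhibition = tetraoctylammonium bromide control wells; nearly all actives have a fitted effect of over 70% in size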
Method in brief: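 A lymphoblastoid cell line of human origin was treated with library compounds across a concentration series for 24 hours, and viable cell number was estimated from ATP-driven luciferase light output. Hill modeling gave AC50.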

[7] = MultiTox-Fluor Cytotoxicity Assay - LYMP1-001 - Live Cells (AID 947);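 also: 0% = DMSO only and full inhibition = tetraoctylammonium bromide control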
[8] = MultiTox-Fluor Cytotoxicity Assay - LYMP1-002 - Live Cells (AID 955);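 also: cells exposed to compound for 16 hours; % is scaled to controls: 0 for no effect and ±100 for the full control effect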
Method in brief: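 Cells were seeded at 2500 per well and incubated 5 hr. Compounds were then added for 16 hr at 37 C, followed by MultiTox-Fluor reagent for 60 min at room temperature and fluorescence reading of viable-cell protease signal.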

[9] = Cell Viability - LYMP2-005 (AID 967);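 also: plate controls were DMSO only for no effect and 92 µM tetraoctylammonium bromide control for full effect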
Method in brief: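 Luciferase-based ATP quantitation served as the viability measure in human lymphoblastoid LYMP2-005 cells exposed to test compounds for 24 h at 37 C in complete culture medium. Potency (AC50) was obtained by fitting concentration-response curves with the Hill equation.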

[10] = Cell Viability - LYMP2-015 (AID 971);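 also: 0% = DMSO only and full effect = 92 µM tetraoctylammonium bromide; nearly all actives have a fitted effect of over 55% in size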
Method in brief: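 Cells are seeded at 2500 per well and incubated 5 hr at 37 C. Compounds are added across a concentration series for 24 hr at 37 C. CellTiter-Glo is added, and luminescence is read after 30 min at room temperature.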

[11] = target: Thyroid hormone receptor beta (Homo sapiens) (UniProt P10828); assay: qHTS assay for small molecule agonists of thyroid hormone receptor beta signaling (AID 588545; calls by dose curve;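 also: 0% = DMSO only and 100% = 10 nM T3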)
Method in brief: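 Compounds were tested as agonists in TR-UAS-bla-GripTite HEK 293 cells. After 18 hrs at 37 C, CCF4 substrate was added and fluorescence read after 2 hrs at room temperature.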

[12] = qHTS assay for small molecule antagonists of retinoid X receptor alpha signaling (AID 588546; active = well fitted inhibition curve with a large enough effect in the signal ratio, with a control signal flat, not every such curve was filed as active; the % refers to the signal ratio;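 also: cells stimulated with 9-cis-retinoic acid as agonist; % is scaled to controls: 0 for no effect and ±100 for the full control effect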); conditions: HEK293T RXRa-UAS-bla, beta-lactamase ratio, antagonist mode; measured here: W530 green channel, cytotoxicity proxy
Method in brief: (§1)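 Beta-lactamase reporter inhibition, read as CCF4 fluorescence ratio (ex 405, em 460/530 nm) after 2 h at RT. HEK293T UAS-bla cells, 2500/well, were stimulated with 9-cis-RA at 500 or 100 nM final alongside test compound for 18 h at 37 C.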

[13] = target: Retinoic acid receptor RXR-alpha (Homo sapiens) (UniProt P19793); assay: as above; conditions: HEK293T RXRa-UAS-bla, beta-lactamase ratio, antagonist mode
Method in brief: as §1

[14] = target: Voltage-gated inwardly rectifying potassium channel KCNH2 (Homo sapiens) (UniProt Q12809); assay: qHTS Assay for Small Molecule Inhibitors of the Human hERG Channel Activity (AID 588834);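 also: top concentration of the series differs between compounds; % is scaled to controls: 0 for no effect and ±100 for the full control effect; lower thallium flux fluorescence means stronger hERG block; nearly all actives have a fitted effect of over 50% in size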
Method in brief: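 Homogeneous FluxOR thallium flux assay using hERG-expressing U2OS cells (BacMam). Compound treatment about 10 minutes preceded stimulation; reduced fluorescence taken as channel block.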

[15] = qHTS assay for small molecule disruptors of the mitochondrial membrane potential - 5 hr assay (AID 651755; calls by dose curve; also: % is scaled to controls: 0 for no effect and ±100 for the full control effect; nearly all actives have a fitted effect of over 40% in size)
Method in brief: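 Membrane-potential dye readout: red aggregate (540 ex/590 em) versus green monomer (490 ex/535 em) fluorescence after 30 min dye loading, following 5 hr compound exposure at 37C of overnight-plated HepG2 cells.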

[16] = target: Nuclear receptor ROR-gamma (Homo sapiens) (UniProt P51449); assay: qHTS assay for small molecule antagonists of the retinoid-related orphan receptor gamma (ROR-gamma) signaling pathway (AID 651802);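 also: CHO cells with doxycycline-induced ROR-gamma expression; % is scaled to controls: 0 for no effect and ±100 for the full control effect; nearly all actives have a fitted effect of over 60% in size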
Method in brief: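 Steps: cells dispensed; compound or DMSO transferred by pin tool; doxycycline added to induce the ROR response element-driven luciferase; plates held 16hr at 37C; ONE-Glo added and luminescence measured.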

[17] = target: Nuclear receptor subfamily 1 group I member 2 (Rattus norvegicus) (UniProt Q9R1A7); assay: qHTS assay for small molecule activators of the rat pregnane X receptor (rPXR) signaling pathway (AID 651751; call rule not given here; also: 0% is about no effect); conditions: rPXR reporter cells, luciferase (One-Glo), 24 h
[18] = qHTS assay for small molecule activators of the human pregnane X receptor (PXR) signaling pathway (AID 720659; call rule not given here; also: 0% is about no effect)
[19] = Cellular Toxicity (caspase-3) Jurkat (AID 655); conditions: Jurkat caspase-3 activation, luminescence; caspase-3 activation: at 92.2 µM (top of the series), DMSO = 0%, tamoxifen = 100%;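 also: cells exposed to compound for 16 h at 37 °C before reading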
Method in brief: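 qHTS in human Jurkat T-cell leukemia line: 16 hr compound treatment at 37 °C, caspase-3/7 activity measured by Caspase-Glo luminescence. AC50 derived from Hill equation.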

[20] = qHTS assay for environmental chemicals that activate the Aryl hydrocarbon Receptor (AhR) signaling pathway (AID 651777); conditions: 1A2-DRE human hepatoma cells, luciferase, 24 h; activation: stronger effect = higher value; also: % of control where 0% means no effect; nearly all actives have a fitted effect of over 15% in size
Method in brief: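 Human hepatoma 1A2-DRE cells, stably carrying a dioxin response element and CYP1A2 promoter driving luciferase, were exposed to compounds for 24 hr at 37 C and 5% CO2. Luciferase signal was then read after 30 min One-Glo at room temperature.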

Nuclear receptor ROR-gamma (Homo sapiens), sequence (P51449 whole entry, looked up): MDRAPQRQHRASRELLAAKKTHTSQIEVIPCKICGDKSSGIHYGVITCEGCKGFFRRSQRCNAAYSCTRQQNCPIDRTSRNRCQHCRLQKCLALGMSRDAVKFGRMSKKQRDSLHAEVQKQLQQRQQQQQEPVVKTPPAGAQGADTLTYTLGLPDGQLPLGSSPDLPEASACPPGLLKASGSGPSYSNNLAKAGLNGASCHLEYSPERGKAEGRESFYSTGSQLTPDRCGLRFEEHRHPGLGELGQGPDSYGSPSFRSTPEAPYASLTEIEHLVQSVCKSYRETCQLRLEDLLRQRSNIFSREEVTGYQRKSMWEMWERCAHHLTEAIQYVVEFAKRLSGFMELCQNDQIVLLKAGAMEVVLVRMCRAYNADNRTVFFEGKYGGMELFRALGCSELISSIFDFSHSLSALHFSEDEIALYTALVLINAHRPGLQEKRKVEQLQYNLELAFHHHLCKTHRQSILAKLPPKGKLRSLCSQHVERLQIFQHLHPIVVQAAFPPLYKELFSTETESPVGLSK
Retinoic acid receptor RXR-alpha (Homo sapiens), sequence (P19793 whole entry, looked up): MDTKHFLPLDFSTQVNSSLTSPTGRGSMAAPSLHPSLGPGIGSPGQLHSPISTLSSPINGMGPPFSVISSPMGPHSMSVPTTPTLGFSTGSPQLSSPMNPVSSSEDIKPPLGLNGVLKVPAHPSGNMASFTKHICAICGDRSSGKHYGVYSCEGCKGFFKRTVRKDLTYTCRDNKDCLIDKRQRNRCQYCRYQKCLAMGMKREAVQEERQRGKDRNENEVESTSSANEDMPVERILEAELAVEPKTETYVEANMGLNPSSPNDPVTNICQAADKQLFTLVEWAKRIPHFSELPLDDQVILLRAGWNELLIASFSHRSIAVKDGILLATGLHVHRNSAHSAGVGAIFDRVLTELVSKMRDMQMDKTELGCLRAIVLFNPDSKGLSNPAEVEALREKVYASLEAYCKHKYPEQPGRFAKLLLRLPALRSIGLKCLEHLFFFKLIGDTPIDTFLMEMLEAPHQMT
Nuclear receptor subfamily 1 group I member 2 (Rattus norvegicus), sequence (Q9R1A7 whole entry, looked up): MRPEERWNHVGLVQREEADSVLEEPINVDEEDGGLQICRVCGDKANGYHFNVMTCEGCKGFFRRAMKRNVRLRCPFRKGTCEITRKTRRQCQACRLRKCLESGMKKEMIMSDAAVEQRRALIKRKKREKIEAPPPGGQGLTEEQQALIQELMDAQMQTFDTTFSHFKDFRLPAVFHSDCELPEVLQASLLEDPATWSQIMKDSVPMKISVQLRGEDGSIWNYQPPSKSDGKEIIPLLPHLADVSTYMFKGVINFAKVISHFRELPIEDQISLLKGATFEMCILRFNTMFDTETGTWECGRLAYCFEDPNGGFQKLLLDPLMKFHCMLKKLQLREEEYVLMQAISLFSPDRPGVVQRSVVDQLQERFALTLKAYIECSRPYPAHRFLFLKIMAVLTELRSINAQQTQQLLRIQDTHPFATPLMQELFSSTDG
Thyroid hormone receptor beta (Homo sapiens), sequence (P10828 whole entry, looked up): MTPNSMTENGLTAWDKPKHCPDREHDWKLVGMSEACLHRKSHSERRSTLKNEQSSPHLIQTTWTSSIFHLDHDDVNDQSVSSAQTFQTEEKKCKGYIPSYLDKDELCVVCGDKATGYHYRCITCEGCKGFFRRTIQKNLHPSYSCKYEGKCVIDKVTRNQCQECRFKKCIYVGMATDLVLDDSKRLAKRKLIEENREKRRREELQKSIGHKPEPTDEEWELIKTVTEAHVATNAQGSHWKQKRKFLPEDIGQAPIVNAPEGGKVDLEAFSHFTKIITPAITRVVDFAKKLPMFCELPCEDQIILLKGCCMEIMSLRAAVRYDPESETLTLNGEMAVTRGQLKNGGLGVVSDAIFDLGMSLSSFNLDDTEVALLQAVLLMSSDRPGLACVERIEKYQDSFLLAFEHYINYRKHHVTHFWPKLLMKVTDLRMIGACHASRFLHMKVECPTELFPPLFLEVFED
Cytochrome P450 3A4 (Homo sapiens), sequence (P08684 whole entry, looked up): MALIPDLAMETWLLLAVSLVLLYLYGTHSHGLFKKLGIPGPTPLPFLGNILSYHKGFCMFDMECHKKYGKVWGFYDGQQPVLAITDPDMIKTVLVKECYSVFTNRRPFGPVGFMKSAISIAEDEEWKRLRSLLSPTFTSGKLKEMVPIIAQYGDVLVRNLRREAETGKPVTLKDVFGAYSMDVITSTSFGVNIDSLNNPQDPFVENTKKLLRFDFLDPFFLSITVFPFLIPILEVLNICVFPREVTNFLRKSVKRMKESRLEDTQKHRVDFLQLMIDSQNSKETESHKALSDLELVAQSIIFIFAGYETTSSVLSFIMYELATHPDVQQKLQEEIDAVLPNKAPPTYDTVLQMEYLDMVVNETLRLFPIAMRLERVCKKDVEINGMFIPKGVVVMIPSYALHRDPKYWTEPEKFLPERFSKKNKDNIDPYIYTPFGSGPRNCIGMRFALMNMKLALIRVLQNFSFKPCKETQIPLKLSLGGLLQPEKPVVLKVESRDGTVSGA
Voltage-gated inwardly rectifying potassium channel KCNH2 (Homo sapiens), sequence (Q12809 whole entry, looked up): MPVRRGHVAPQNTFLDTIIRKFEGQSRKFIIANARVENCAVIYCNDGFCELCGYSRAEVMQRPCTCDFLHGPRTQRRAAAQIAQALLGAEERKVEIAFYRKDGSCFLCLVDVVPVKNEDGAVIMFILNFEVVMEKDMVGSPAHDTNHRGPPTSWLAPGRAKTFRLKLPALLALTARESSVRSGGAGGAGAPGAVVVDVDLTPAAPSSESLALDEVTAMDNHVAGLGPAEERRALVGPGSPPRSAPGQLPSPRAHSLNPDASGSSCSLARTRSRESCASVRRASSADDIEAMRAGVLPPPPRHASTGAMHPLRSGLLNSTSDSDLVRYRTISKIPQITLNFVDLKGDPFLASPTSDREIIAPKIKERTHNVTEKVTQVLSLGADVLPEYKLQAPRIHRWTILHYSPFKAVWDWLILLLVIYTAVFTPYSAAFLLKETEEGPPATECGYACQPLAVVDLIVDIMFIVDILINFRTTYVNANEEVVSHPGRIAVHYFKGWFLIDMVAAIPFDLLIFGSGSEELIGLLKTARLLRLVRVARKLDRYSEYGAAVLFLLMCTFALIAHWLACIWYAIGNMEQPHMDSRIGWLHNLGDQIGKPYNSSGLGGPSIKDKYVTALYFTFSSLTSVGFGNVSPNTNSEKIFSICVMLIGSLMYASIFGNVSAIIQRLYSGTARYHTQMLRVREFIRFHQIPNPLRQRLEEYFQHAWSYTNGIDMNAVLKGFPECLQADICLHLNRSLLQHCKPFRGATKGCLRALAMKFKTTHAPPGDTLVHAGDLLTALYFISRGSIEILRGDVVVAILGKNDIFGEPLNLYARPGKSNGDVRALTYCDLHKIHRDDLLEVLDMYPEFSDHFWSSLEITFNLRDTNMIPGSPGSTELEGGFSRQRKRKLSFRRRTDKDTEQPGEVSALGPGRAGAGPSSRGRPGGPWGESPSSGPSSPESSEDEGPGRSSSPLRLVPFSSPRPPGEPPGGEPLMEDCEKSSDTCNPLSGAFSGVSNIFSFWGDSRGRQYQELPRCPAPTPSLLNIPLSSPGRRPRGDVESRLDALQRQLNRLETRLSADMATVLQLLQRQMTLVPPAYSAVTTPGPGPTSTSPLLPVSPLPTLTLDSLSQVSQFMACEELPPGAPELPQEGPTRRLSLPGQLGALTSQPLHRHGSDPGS

CC(C)OC(=O)Cc1ccccc1
inactive: Potency [1] | Potency [2] | outcome [3] | outcome [4] | Potency [5] | Potency [6] | outcome [7] | outcome [8] | Potency [9] | Potency [10] | Potency [11] | max response [13] 8.61% | Potency [14] | Potency [15] | Potency [16] | max response [17] 1.04% | outcome [18]
-2.88%: max response [12]

Nc1ccc(-c2ccccc2)cc1
-4.26%: max response [12]
active: Potency [5] 12.6 µM
inactive: Potency [1] | Potency [2] | caspase-3 activation [19] 2.52% | outcome [3] | Potency [6] | outcome [8] | Potency [9] | Potency [10] | Potency [11] | max response [13] -7.2% | Potency [14] | activation [20] 12.6% | Potency [16] | outcome [18]

C=CCCl
inactive: Potency [1] | Potency [2] | outcome [3] | outcome [4] | Potency [5] | Potency [6] | outcome [7] | outcome [8] | Potency [9] | Potency [10] | Potency [14] | Potency [15] | activation [20] 1.05% | Potency [16] | max response [17] 0.623% | outcome [18]

Nc1ncc([N+](=O)[O-])s1
inactive: Potency [1] | Potency [2] | caspase-3 activation [19] -1.21% | outcome [3] | outcome [4] | Potency [5] | Potency [6] | outcome [7] | outcome [8] | Potency [9] | Potency [10] | Potency [11] | max response [13] 20% | Potency [14] | Potency [15] | activation [20] 1.78% | Potency [16] | max response [17] -6.92% | outcome [18]
-7.58%: max response [12]

Nn1cnnc1
-0.424%: max response [12]
inactive: Potency [1] | Potency [2] | caspase-3 activation [19] 0.14% | outcome [3] | outcome [4] | Potency [5] | Potency [6] | outcome [7] | Potency [9] | Potency [10] | Potency [11] | max response [13] 24.4% | Potency [14] | Potency [15] | activation [20] 0.198% | Potency [16] | max response [17] 2.65% | outcome [18]

Cc1ccc(N)cc1Cl
-6.83%: max response [12]
inactive: Potency [1] | Potency [2] | caspase-3 activation [19] 1.16% | outcome [3] | outcome [4] | Potency [6] | outcome [7] | Potency [9] | Potency [10] | Potency [11] | max response [13] -11.5% | Potency [14] | Potency [15] | outcome [18]

FC(Cl)(Cl)Cl
inactive: Potency [1] | Potency [2] | caspase-3 activation [19] -0.152% | outcome [3] | outcome [4] | Potency [5] | outcome [7] | outcome [8] | Potency [9] | Potency [10] | Potency [11] | max response [13] -1.5% | Potency [14] | Potency [15] | activation [20] -1.34% | Potency [16] | outcome [18]
-8.6%: max response [12]
